Assay results taken from PubChem BioAssay (Tox21).
Inconclusive results are not listed. Where a call stands in place of a potency, no number is given. Active and inactive are the calls of the source. Calls come from the whole dose curve; as a rule, active = well fitted cell-killing curve with a large enough effect in the repeat runs; inconclusive = weak or mixed curves, or effect the other way; inactive = flat fitted curve, though single readings scatter.

How the values were obtained:
[1] = cAMP Responsive Elements (CRE) small molecule antagonists, cell-based qHTS assay: qHTS cell viability counter screen (AID 2060913); note: nearly all actives have a fitted effect of over 40% in size
Method in brief: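 Cytotoxicity counter screen multiplexed with the CRE-bla antagonist read: HEK293T cells in DMEM with dialyzed FBS and 25 mM HEPES were treated 3 hrs under 0.25 uM final NKH477, then viability measured by CellTiter-Glo luminescence.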

[2] = cAMP Responsive Elements (CRE) small molecule agonists, cell-based qHTS assay: qHTS cell viability counter screen (AID 2060914);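 note: viability read after 3 h of compound exposure; nearly all actives have a fitted effect of over 50% in size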
Method in brief: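 CRE-bla HEK 293T cells, plated 18 h at 37 °C, were exposed to compounds for 3 h at 37 °C/5% CO2. Viability was then measured in the same wells by CellTiter-Glo luminescence after 30 min at room temperature.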
Potency is the fitted concentration of half-maximal effect.

Row | Compound | Potency [1] | Potency [2] | viability change, negative = cytotoxic [1] | activity change, negative = cytotoxicity [2]
1 | Nc1nc2c(ncn2COCCO)c(=O)[nH]1 | inactive | inactive | – | –
2 | CC(=O)O[C@]1(C(C)=O)CC[C@H]2[C@@H]3C[C@H](C)C4=CC(=O)CC[C@]4(C)[C@H]3CC[C@@]21C | inactive | inactive | – | –
3 | CCCc1ncc(C[n+]2ccccc2C)c(N)n1 | inactive | inactive | – | –
4 | CCc1ncc(C)[nH]1 | inactive | inactive | – | –
5 | CCCC(=O)Nc1ccc(O)c(C(C)=O)c1 | inactive | inactive | – | –
6 | CC(=O)c1ccc(OCC(=O)N2CCCCC2)cc1 | inactive | inactive | – | –
7 | COc1cc2c(cc1OC)C(C(C(=O)N(CCc1ccc(OC)c(OC)c1OC)CCc1ccc(OC)c(OC)c1OC)c1ccccc1)=NCC2 (stereo unspecified) | inactive | inactive | – | –
8 | O=c1[nH]c2ccc(Cl)cc2o1 | inactive | inactive | – | –
9 | CCc1cnc(C(=O)O)c(C(=O)O)c1 | inactive | inactive | – | –
10 | O=C(c1ccc(O)c(O)c1)c1ccc(O)cc1O | inactive | inactive | – | –
11 | CC(C)C(=O)Nc1ccc([N+](=O)[O-])c(C(F)(F)F)c1 | inactive | inactive | – | –
12 | COC(=O)c1ccccc1Cl | inactive | inactive | – | –
13 | CCCCc1ccc(N)cc1 | inactive | inactive | – | –
14 | C[N+]12CCC(CC1)C(OC(=O)C(O)(c1ccccc1)c1ccccc1)C2 (stereo unspecified) | inactive | inactive | – | –
15 | Cc1occc1SSc1ccoc1C | inactive | inactive | – | –
16 | O=C(O)CC(C(=O)O)C(CC(=O)O)C(=O)O (stereo unspecified) | inactive | inactive | – | –
17 | CC12CCC(CC1)C(C)(C)O2 | inactive | inactive | – | –
18 | O=S(=O)(O)CCO | inactive | inactive | – | –
19 | CCCCCCOCCOCCO | inactive | inactive | – | –
20 | Cc1c(N=C=O)cccc1N=C=O | inactive | inactive | – | –
21 | c1cc2c3c(c1)ccc1cccc(c13)C2 | inactive | inactive | – | –
22 | O=Cc1cc(O)ccc1Br | inactive | inactive | – | –
23 | CC(C=O)Cc1ccc(C(C)(C)C)cc1 (stereo unspecified) | inactive | inactive | – | –
24 | COC(=O)c1cc(S(N)(=O)=O)ccc1OC | inactive | inactive | – | –
25 | CCCCCCOC(=O)CCCCCCCC(=O)OCCCCCC | inactive | inactive | – | –

Row | Compound | Potency [1] | Potency [2] | viability change, negative = cytotoxic [1] | activity change, negative = cytotoxicity [2]
26 | N#Cc1nc(Cl)c(Cl)c(Cl)c1Cl | inactive | inactive | – | –
27 | O=c1[nH]nc(-c2ccc([N+](=O)[O-])o2)o1 | inactive | inactive | – | –
28 | CCCC(CC)c1ccccc1 (stereo unspecified) | inactive | inactive | – | –
29 | CSc1nc(NC2CC2)nc(NC(C)(C)C)n1 | inactive | inactive | – | –
30 | CCC(C)(C)C1CCCCC1OC(C)=O (stereo unspecified) | inactive | inactive | – | –
31 | Oc1ccc(CCNCCCCCCNCCc2ccccc2)cc1O | inactive | inactive | – | –
32 | CCOc1ccc2[nH]cc(C(=O)NCc3ccccc3)c(=O)c2n1 | inactive | inactive | – | –
33 | CC(C)C1OCCN1CCOC(=O)NCCCCCCNC(=O)OCCN1CCOC1C(C)C (stereo unspecified) | inactive | inactive | – | –
34 | CCCCCCCCCCCCS | inactive | inactive | – | –
35 | CC(=O)Nc1ccc(S(N)(=O)=O)cc1 | inactive | inactive | – | –
36 | C[C@]12CC[C@H]3[C@@H](CCC4=CC(=O)CC[C@@]43C)[C@@H]1CC[C@@H]2C(=O)CO | inactive | inactive | – | –
37 | C1COC(NC(C2CC2)C2CC2)=N1 | inactive | inactive | – | –
38 | c1ccc2nccnc2c1 | inactive | inactive | – | –
39 | CC(=O)OC(C(=O)c1ccccc1)c1ccccc1 (stereo unspecified) | inactive | inactive | – | –
40 | COc1cc2c(cc1OC)C(=O)CC2 | inactive | inactive | – | –
41 | CC(C)(N)CO | inactive | inactive | – | –
42 | OC[C@@H](O)[C@@H](O[C@@H]1O[C@H](CO)[C@H](O)[C@H](O)[C@H]1O)[C@H](O)[C@@H](O)CO | inactive | inactive | – | –
43 | CCN1CCc2nc(N)oc2CC1 | inactive | inactive | – | –
44 | CC(=O)Nc1ccc(OC(=O)c2ccccc2OC(C)=O)cc1 | inactive | inactive | – | –
45 | CC[C@H](C)C(=O)O[C@H]1C[C@@H](C)C=C2C=C[C@H](C)[C@H](CC[C@@H]3C[C@@H](O)CC(=O)O3)[C@H]21 | inactive | inactive | – | –
46 | Brc1cc(Br)c(Oc2cc(Br)c(Br)cc2Br)cc1Br | inactive | inactive | – | –
47 | CCCCCCCCCCn1cc[n+](CCCCCCCCCC)c1C | 24.4 µM (active) | 48.6 µM (active) | – | –
48 | CCCCCCCCCCCCCCCCN(C)C | – | – | -5.89% [at 8.39 µM] (inactive) | -12.8% [at 8.39 µM] (inactive)
49 | CC(C)CCCC(C)CC=O (stereo unspecified) | inactive | inactive | – | –
50 | C=CN1CCCC1=O | inactive | inactive | – | –

Row | Compound | Potency [1] | Potency [2] | viability change, negative = cytotoxic [1] | activity change, negative = cytotoxicity [2]
51 | NC(=O)N1c2ccccc2C=Cc2ccccc21 | inactive | inactive | – | –
52 | CCCc1cc(C(N)=S)ccn1 | inactive | inactive | – | –
53 | CCC1COC(=O)O1 (stereo unspecified) | inactive | inactive | – | –
54 | CO[C@@]1(NC(=O)CSCC#N)C(=O)N2C(C(=O)O)=C(CSc3nnnn3C)CS[C@@H]21 | inactive | inactive | – | –
55 | COc1cc([N+](=O)[O-])ccc1N | inactive | inactive | – | –
56 | CC(C)CCCCCCOC(=O)C1CCCCC1C(=O)OCCCCCCC(C)C (stereo unspecified) | inactive | inactive | – | –
57 | C=C1C(=C/C=C2\CCC[C@]3(C)[C@@H]([C@H](C)/C=C/[C@@H](O)C4CC4)CC[C@@H]23)C[C@@H](O)C[C@@H]1O | inactive | inactive | – | –
58 | CNCCCC12CCC(c3ccccc31)c1ccccc12 | inactive | inactive | – | –
59 | CCOC(=O)c1ccc(O)c(O)c1 | inactive | inactive | – | –
60 | Nc1ccc(S(=O)(=O)NCc2ccccc2)cc1 | inactive | inactive | – | –
61 | CC(C)(O)CCc1ccccc1 | inactive | inactive | – | –
62 | Nc1ccc(C(=O)Nc2ccccc2N)cc1 | inactive | inactive | – | –
63 | Cc1cc(=O)oc2cc(O[C@@H]3SC[C@@H](O)[C@H](O)[C@H]3O)ccc12 | inactive | inactive | – | –
64 | CC1=C(/C=C/C(C)=C/C=C/C(C)=C\C(=O)O)C(C)(C)CCC1 | inactive | inactive | – | –
65 | O=C1c2ccccc2C(=O)C1c1ccc(Br)cc1 | inactive | inactive | – | –
66 | NCCN1CCOCC1 | inactive | inactive | – | –
67 | C=CCCC(=O)O | inactive | inactive | – | –
68 | CC(=O)O[C@H]1C[C@@H]2CC[C@@H]3[C@H](CC[C@@]4(C)[C@H]3C[C@H]([N+]3(C)CCCCC3)[C@@H]4OC(C)=O)[C@@]2(C)C[C@@H]1N1CCCCC1 | inactive | inactive | – | –
69 | O=C(O)/C=C/c1ccc(Cn2ccnc2)cc1 | inactive | inactive | – | –
70 | CCOC(=O)c1ccc(C2CCC(NC[C@H](O)COc3ccc(O)c(NS(C)(=O)=O)c3)CC2)cc1 (stereo partly specified) | inactive | inactive | – | –
71 | CCCCCc1ccc(Cl)cc1 | inactive | inactive | – | –
72 | CCC1OCC(COc2ccc(Oc3ccccc3)cc2)O1 (stereo unspecified) | inactive | inactive | – | –
73 | Cc1ccc(C)c(N)c1 | inactive | inactive | – | –
